The values that follow come from PubChem BioAssay (Tox21).

Results filed as inconclusive are left out. Values without a mark were called inactive. Activity calls are given as the source filed them. The call rests on the fitted dose curve; in most records, active means well fitted cell-killing curve with a large enough effect in the repeat runs; inconclusive means weak or mixed curves; inactive means no such curve, though single readings can be large or run the other way.
On the % scale 0 is the no-effect control and ±100 the full control effect; potency means the concentration at half of the fitted maximal effect.

The nature of the assay: qHTS assay for identifying genotoxic compounds that show differential cytotoxicity against isogenic chicken DT40 cell lines with known DNA damage response pathways - Rad54/Ku70 mutant cell line (AID 743015). Further: nearly all actives have a fitted effect of over 60% in size. Conditions: DT40 Rad54/Ku70 mutant viability, CellTiter-Glo, 40 h; series mostly up to 66.8 µM; activity change, negative = cytotoxicity: at the top concentration. The source says: National Center for Advancing Translational Sciences [NCATS]
NIH Chemical Genomics Center [NCGC]
U.S. Environmental Protection Agency [EPA]
National Institutes of Environmental Health Sciences [NIEHS]
National Toxicology Program [NTP]
U.S. Food and Drug Administration [FDA]
DNA repair pathways play a critical role in cellular homeostasis by repairing DNA damage induced by endogenous processes and xenobiotics. Isogenic chicken DT40 cell lines deficient in different DNA repair pathways can be used to identify genotoxic compounds and aid in characterizing the nature of the DNA damage induced. Two DNA repair-deficient cell lines with disrupted genes, Rad54/Ku70 or Rev3, were used to screen the Tox21 10K compound library. Possible genotoxicity was based on the presence of a significant increase in cytotoxicity in one or more of the DNA repair-deficient cell lines compared to that observed in the parental DNA repair-proficient cell line. CellTiter Glo viability assay (Promega, Madison, WI) was used to measure cell viability in these cells after compound treatment. This assay includes the data from the Rad54/Ku70 mutant cell line.
Tox21 Assay Protocol Summary:
300 DT40 mutant cells in 5 uL/well were dispensed into white, solid-bottom 1536-well plates using a Multidrop Combi (ThermoFisher Scientific, Waltham, MA) dispenser. After the assay plates were incubated at 37 C/5% CO2 for approximately 0.5 hour, 23 nL of compounds dissolved in DMSO, positive controls or DMSO only was transferred into the assay plate by a pintool work station (Kalypsys, San Diego, CA). The assay plates were incubated at 37 C/5% CO2 for 40 hours. After 5 uL per well of CellTiter-Glo reagent was added into each well of the assay plates, the plates were incubated for 30 min at room temperature and the luminescence intensity of the plates was measured using a ViewLux (PerkinElmer, Shelton, CT) plate reader.
For orientation: qHTS replaces the single test concentration by a dilution series.
With `CCCc1cc(C(N)=S)ccn1`, the “activity change, negative = cytotoxicity” value is 2.39%. Take `CCOC(=O)c1c(C)n(C)c2ccc(O)cc12`: the “activity change, negative = cytotoxicity” value was -7.72%. The same measure, in the same setting: for `C/C=C(\C)C#N` the value was -1.41%; for `CCCCC(CC)COC(=O)c1ccccc1O` (stereo not given), 9.26%; for `N=c1nc(N2CCCCC2)cc(N)n1O`, 9.11%. The same measure, in the same setting: the same measure for `Cc1cccc(C)c1NC(=O)C(C)N` (stereo not given): 12.4% [at 30.7 µM]; for `CCCCCCOC(=O)CCCCC(=O)OCCCCCC`: -1.41%. Take `O=C1CCCCCCCCCCCN1`: the Potency result is “inactive”.

With `NC(=O)c1cn(Cc2c(F)cccc2F)nn1`, the “activity change, negative = cytotoxicity” value is 1.74%.

Take `CCc1nccnc1CC`: the “activity change, negative = cytotoxicity” value was -15.9% [at 30.7 µM]. Still for that read-out and setting: the same measure for `CCCCCCCCCCCCN(CCCCCCCCCCCC)CCCCCCCCCCCC`: 19.5%.

As for `COc1nc(N)nc2c1ncn2[C@@H]1O[C@H](CO)[C@@H](O)[C@@H]1O`, the “activity change, negative = cytotoxicity” value was 6.31%. Same read-out and setting: the same measure for `CN1CCCC1`: -4.36%; for `O=C1OC(=O)C2CCCCC12` (stereo not given): 4.55%; for `CC(C)(O)C(=O)c1ccccc1`: 2.92%.

`OCCCC1CCCCC1`: the “activity change, negative = cytotoxicity” value is -18.1%. Same read-out and setting: for `CCOC(=O)CC(C)=O` the value was 9.6% [at 95.1 µM]. `CN(C)CCCNCCCN(C)C`: the “activity change, negative = cytotoxicity” value was 6.09%. The same measure, in the same setting: the same measure for `ClC(Cl)(Br)Br`: 2.79%; for `CCOC(=O)CCC(C)=O`: 2.13%.

Consider `COc1c(N2C[C@@H]3CCCN[C@@H]3C2)c(F)cc2c(=O)c(C(=O)O)cn(C3CC3)c12`, for which the “activity change, negative = cytotoxicity” value is -3.82%. On the same count and under the same terms, for `NS(=O)(=O)c1ccccc1Cl` the value was 12.2%; for `NS(=O)(=O)c1cc(C(=O)O)cc(N2CCCC2)c1Oc1ccccc1`, -4.07% [at 30.7 µM].

For `CCCCCCCCCCCCCCCCC`, the “activity change, negative = cytotoxicity” value was 9.51%. In the case of `C=CCOCC(CC)(CO)COCC=C`, the “activity change, negative = cytotoxicity” value is 3.61%. The same measure, in the same setting: for `C[N+](C)(C)CC(O)CC(=O)[O-]` (stereo not given) the value was -8.87%. Still for that read-out and setting: the same measure for `CCCCCCCCS(=O)(=O)Cl`: 9.57% [at 95.1 µM]; for `COC(=O)NN`: 8.16% [at 95.1 µM]; for `CC(C)OC(=O)c1ccccc1`: 3.87% [at 95.1 µM]. For `CCOC(=O)C(=O)OCC`, the “activity change, negative = cytotoxicity” value is -3.9%. On the same count and under the same terms, for `Nc1ccc(S(=O)(=O)Nc2ccnn2-c2ccccc2)cc1` the value was 3.28% [at 30.7 µM]. The same measure, in the same setting: the same measure for `CO[Si](CCCOCC1CO1)(OC)OC` (stereo not given): -3.98%; for `Cc1[nH]c(=O)c(C#N)cc1-c1ccc2nccn2c1`: -1.31%. Turning to `CO[C@]12C[C@@H](COC(=O)c3cncc(Br)c3)CN(C)[C@@H]1Cc1cn(C)c3cccc2c13`, the Potency is 11.9 µM (active). Take `O=C1CCCC(=O)C1`: the “activity change, negative = cytotoxicity” value is 1.69%. On the same count and under the same terms, the same measure for `OCCOc1ccc(OCCO)cc1`: 1.4% [at 95.1 µM]; for `CCC=O`: 5.2% [at 95.1 µM]. With `CC(C[N+](C)(C)C)OC(N)=O` (stereo not given), the “activity change, negative = cytotoxicity” value is 6.22%.

Turning to `CCCN1CCCC[C@H]1C(=O)Nc1c(C)cccc1C`, the “activity change, negative = cytotoxicity” value is 0.0754%. Take `Nc1ccccc1S(=O)(=O)O`: the “activity change, negative = cytotoxicity” value was 2.67%.
